# Experimental data reported in PubChem BioAssay (Tox21).
# Results filed as inconclusive are left out. Where a call stands in place of a potency, no number is given. Calls of active or inactive are those of the source. Unless noted, calls come from the whole dose curve; as a rule, active = well fitted curve in the direction sought with a large enough effect in the repeat runs; inconclusive = weak or mixed curves; inactive = no such curve, though single readings can be large; an effect the other way counts as inactive or inconclusive.
# Tests used:
# [1] = qHTS assay to identify small molecule agonists of the vitamin D receptor (VDR) signaling pathway - cell viability counter screen (AID 743224); note: series mostly up to about 63 µM; nearly all actives have a fitted effect of over 50% in size
# Outline: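 Luminescence from CellTiter-Glo, read after 30 min at room temperature, reports viability of VDR-bla cells treated with compounds for 16 h at 37C in the wells used for the beta-lactamase FRET read.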
# [2] = qHTS assay to identify small molecule antagonists of the vitamin D receptor (VDR) signaling pathway - cell viability counter screen (AID 743225); note: nearly all actives have a fitted effect of over 50% in size
# Outline: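 Cells (VDR-UAS-bla HEK 293T) are plated, rested 4 h at 37C, dosed with compound and 3 nM final 1-alpha,25-dihydroxy vitamin D3, and incubated 16 h. Viability is taken from CellTiter-Glo luminescence in the reporter wells.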
# [3] = qHTS assay to identify small molecule agonists of the endoplasmic reticulum stress response signaling pathway (AID 1159516; active = well fitted activation curve with a large enough effect in the signal ratio in the repeat runs, not every such curve was filed as active; the % refers to the signal ratio)
# Outline: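 Read-out is beta-lactamase cleavage of a FRET substrate (405 nm excitation; 460 and 530 nm emissions) in ESRE-bla HeLa cells after a 5 hr compound exposure at 37 C. Substrate incubation ran 2 hr at room temperature.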
# [4] = qHTS assay to identify small molecule agonists of the AP-1 signaling pathway (AID 1159526; calls by dose curve)
# [5] = qHTS assay to identify small molecule agonists of the RXR signaling pathway - cell viability counter screen (AID 1159529); note: series mostly up to about 77 µM; nearly all actives have a fitted effect of over 50% in size
# Outline: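 Cell viability is measured by CellTiter-Glo luminescence, 30 min at room temperature, in wells already read for beta-lactamase. Engineered HEK 293T cells (RXR-alpha-UAS-bla) are dosed 16 hr at 37 C. Tetraoctyl ammonium bromide serves as positive control.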
# [6] = qHTS assay to identify small molecule antagonists of the retinoid acid receptor (RAR) signaling pathway - cell viability counter screen (AID 1159551); note: nearly all actives have a fitted effect of over 35% in size
# Outline: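 Luminescent ATP quantitation (CellTiter-Glo) gave cell viability in C3RL4 cells exposed to test chemicals for 6 h at 37 C alongside 1 uM final retinol.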
# [7] = qHTS assay to identify small molecule agonists of the retinoic acid receptor (RAR) signaling pathway (AID 1159553); note: potency is the fitted concentration of half-maximal effect
# Outline: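 Luminescence from a RARE-driven luciferase reporter in C3RL4 cells served as the read-out, measured after 30 min with detection reagent at room temperature. Compounds in DMSO were applied for 6 hr at 37 C following overnight seeding.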
# [8] = qHTS assay to identify small molecule agonists of the endoplasmic reticulum stress response signaling pathway - cell viability counter screen (AID 1159517; calls by dose curve;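 note: HeLa cells carrying an ER stress response element beta-lactamase reporter; series mostly up to about 61 µM; nearly all actives have a fitted effect of over 50% in size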)
# Outline: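 ESRE-bla HeLa cells, 1,500 per well, seeded overnight then treated with compounds for 5 hr at 37 C. After the beta-lactamase read, viability in the same wells is measured by CellTiter-Glo luminescence after 30 min at room temperature.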
# [9] = molecular target: Nuclear receptor ROR-gamma (Homo sapiens) (UniProt P51449); test: qHTS assay to identify small molecule antagonists of the retinoid-related orphan receptor gamma (ROR-gamma) signaling pathway (AID 1159521)
# Outline: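 RORγ antagonism is scored from reduced reporter luminescence in Tet-on CHO cells. Induction used 1 uM final doxycycline hyclate for 16 h at 37 C, following a 2 h compound exposure.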
# [10] = molecular target: Retinoic acid receptor RXR-alpha (Homo sapiens) (UniProt P19793); test: qHTS assay to identify small molecule agonists of the RXR signaling pathway (AID 1159527; calls by dose curve; note: nearly all actives have a fitted effect of over 35% in size)
# Outline: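 qHTS of the Tox21 10K library in GeneBLAzer RXR-alpha HEK 293T cells carrying a beta-lactamase reporter […]; 16 hr treatment, 9-cis retinoic acid as agonist control, FRET read-out.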
# [11] = qHTS assay to identify small molecule antagonists of the retinoic acid receptor (RAR) signaling pathway (AID 1159552; note: nearly all actives have a fitted effect of over 50% in size)
# Outline: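 Quantitative HTS in C3RL4 RARE-luciferase reporter cells. Compounds were added with 1 uM (final) retinol; luminescence was read after 6 hr.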
# [12] = qHTS assay to identify small molecule antagonists of the retinoid-related orphan receptor gamma (ROR-gamma) signaling pathway - cell viability counter screen (AID 1159520); note: nearly all actives have a fitted effect of over 50% in size
# Outline: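 Tet-on ROR gamma CHO cells were given compounds for 2 hr, then doxycycline hyclate at 1 uM final, and incubated 16 hr at 37 C. Viability was measured as ATP content by CellTiter-Glo luminescence.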
# [13] = qHTS assay to identify small molecule agonists of the AP-1 signaling pathway - cell viability counter screen (AID 1159525; calls by dose curve; note: nearly all actives have a fitted effect of over 55% in size)
# Outline: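 AP-1-bla ME-180 cells in Opti-MEM with 0.5% dialyzed FBS, compound exposure 5 h at 37 C in 15-point titration. Viability read in the same wells as ATP content by CellTiter-Glo luminescence, normalised to tetra-n-octylammonium bromide and DMSO controls.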
# Retinoic acid receptor RXR-alpha (Homo sapiens), sequence (P19793 whole entry, looked up): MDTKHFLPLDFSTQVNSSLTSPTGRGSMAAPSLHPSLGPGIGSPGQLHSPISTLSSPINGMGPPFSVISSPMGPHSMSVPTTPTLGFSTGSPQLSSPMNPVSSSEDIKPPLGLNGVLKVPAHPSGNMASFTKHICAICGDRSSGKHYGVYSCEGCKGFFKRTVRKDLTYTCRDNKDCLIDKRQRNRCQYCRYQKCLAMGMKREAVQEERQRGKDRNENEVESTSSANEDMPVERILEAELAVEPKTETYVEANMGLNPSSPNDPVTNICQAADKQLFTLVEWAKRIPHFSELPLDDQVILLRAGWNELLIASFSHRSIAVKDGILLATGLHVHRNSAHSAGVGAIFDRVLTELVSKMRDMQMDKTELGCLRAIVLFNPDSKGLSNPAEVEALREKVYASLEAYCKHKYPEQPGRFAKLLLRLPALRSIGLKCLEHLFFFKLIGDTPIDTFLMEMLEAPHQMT
SMILES,Potency [1],Potency [2],Potency [3],Potency [4],Potency [5],Potency [6],Potency [7],Potency [8],Potency [9],Potency [10],Potency [11],Potency [12],Potency [13]
CC(C)(C)OCC1CO1 (stereo not drawn),inactive,inactive,inactive,inactive,inactive,inactive,inactive,–,–,–,–,–,–
O=C(Nc1ccccc1)c1ccccc1O,–,inactive,inactive,inactive,–,–,8.63 µM (active),inactive,inactive,inactive,inactive,–,–
COc1ccc(S(=O)(=O)N2C(=O)[C@@](c3ccccc3OC)(N3C[C@H](O)C[C@H]3C(=O)N(C)C)c3cc(Cl)ccc32)c(OC)c1,–,inactive,inactive,inactive,–,inactive,inactive,inactive,–,–,–,inactive,inactive
O=C1[C@H]2CCCC[C@H]2C(=O)N1CCCCN1CCN(c2nsc3ccccc23)CC1,inactive,inactive,inactive,inactive,–,–,inactive,inactive,–,–,inactive,inactive,–
COc1ccc(C(=O)Nc2nc3ccccc3c(NCc3ccccc3)c2C#N)cc1,inactive,inactive,inactive,–,–,inactive,–,inactive,inactive,–,–,–,inactive
COc1cc(Cl)c(OC)cc1N,inactive,inactive,inactive,inactive,inactive,–,inactive,inactive,–,inactive,inactive,inactive,–
